Laboratory results reported in the supplement of paper PMC10498489.
Among all 2,300 compounds or so, about 330 (14%) showed activity.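 The calls were made as follows: active = median modified Z-score above 1.96; inactive = 1.96 or below.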 The list is a sample of the results.

These compounds were tested on HepG2 Srxn1-GFP reporter cells (+30 nM CDDO-Me) (assay: Srxn1-GFP intensity median modified Z-score relative to plate median; higher = stronger NRF2 / oxidative stress reporter activation, active = hit call of the paper). Conditions: 10 µM; exposure time: 24h.
Procedure, shortened: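 HepG2 Srxn1-GFP BAC reporter cells were seeded at 20,000 per well in 96-well plates and co-exposed for 24 h to compound at 10 μM and an NRF2 activator at 30 nM, with DMSO at ≤0.1%, in three replicate plates. Cells were fixed with formaldehyde, stained with Hoechst and imaged by confocal microscopy, and cytoplasmic GFP was measured per cell, with images holding under 100 cells discarded. The reported value is the median over replicates of each plate's modified Z-score of GFP intensity. For this score, scaling used 1.4826 × median absolute deviation.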

Srxn1-GFP intensity median modified Z-score, inactive:
CC(=O)O[C@H]1CCC2(C)C3=C(CCC2C1(C)C)[C@]1(C)CCC(C(C)CCC=C(C)C)[C@@]1(C)CC3 (some centres not stated) [euspeclibcmpd2332] -0.0515
CC(=O)C1CCC2C3CC(C)=C4CC(=O)CC[C@]4(C)C3[C@@H](O)C[C@]12C (some centres not stated) [euspeclibcmpd179] -0.562
O=C(O)CCCCC1SCC2NC(=O)NC21 (configuration not stated) [euspeclibcmpd513] -0.118
CN(C)CCCN1c2ccccc2Sc2ccc(Cl)cc21 [euspeclibcmpd59] 0.609
Cc1ccc(O)cc1 [euspeclibcmpd76] -0.159
NCCCC(N)C(=O)O (configuration not stated) [euspeclibcmpd2233] -0.13
CN(C)CC/C=C1\c2ccccc2Sc2ccc(Cl)cc21 [euspeclibcmpd538] -1.04
CCN(CC)C(=O)C1(c2ccccc2)CC1CN (configuration not stated) [euspeclibcmpd689] -0.729
CON=C(C(=O)NC1C(=O)N2C(C(=O)OC(C)OC(C)=O)=C(COC(N)=O)CSC12)c1ccco1 (configuration not stated) [euspeclibcmpd658] 0.198
CCC(=O)OCC(=O)C1(OC(=O)CC)C(C)CC2C3C(Cl)C=C4CC(=O)C=CC4(C)C3C(O)CC21C (configuration not stated) [euspeclibcmpd1830] -0.727
CN(C)CC(=O)OCC(=O)C(O)C(O)C(O)C(O)O (stereo not drawn) [euspeclibcmpd2264] -0.422
CCOc1ccc(C(=O)c2ccc(OC)c(O)c2O)cc1 [euspeclibcmpd1975] -0.333
O=S(=O)(O)c1cc(I)c(O)c2ncccc12 [euspeclibcmpd2311] -0.435
CC(C)COCC(CN(Cc1ccccc1)c1ccccc1)N1CCCC1 (configuration not stated) [euspeclibcmpd972] -0.387
O=C1OC(CN2CCOCC2)CN1/N=C/c1ccc([N+](=O)[O-])o1 (stereo not drawn) [euspeclibcmpd1273] 0.605
C[C@]12CCC(=O)CC1=CC=C1C2CC[C@@]2(C)C1CC[C@@]21CCC(=O)O1 (some centres not stated) [euspeclibcmpd726] 0.642
CC[C@H]1OC(=O)C(C)[C@@H](O[C@H]2C[C@@](C)(OC)[C@@H](O)[C@H](C)O2)[C@H](C)[C@@H](O[C@@H]2O[C@H](C)C[C@H](N(C)C)[C@H]2O)[C@](C)(O)CC(C)C(=O)C(C)[C@@H](O)[C@]1(C)O (some centres not stated) [euspeclibcmpd2296] -0.138
NCCC(=O)NC(Cc1c[nH]cn1)C(=O)O (configuration not stated) [euspeclibcmpd1431] -0.178
O=C(O)c1ccccc1C(=O)Nc1ccc(S(=O)(=O)N=c2[nH]ccs2)cc1 [euspeclibcmpd427] 0.584
CC(=O)OC1(C(C)=O)CCC2C3=CC(Cl)=C4CC(=O)C5CC5C4(C)C3CCC21C (configuration not stated) [euspeclibcmpd1971] -0.163
CC(C)(Oc1ccc(C(=O)c2ccc(Cl)cc2)cc1)C(=O)O [euspeclibcmpd2188] -0.278
C[C@]12C=CC(=O)CC1=CCC1C2[C@@H](O)C[C@@]2(C)C1CC[C@]2(O)C(=O)COC(=O)CCC(=O)O (some centres not stated) [euspeclibcmpd794] 0.608
CCCC(=O)O[C@]1(C(=O)CO)CCC2[C@@H]3CC=C4CC(=O)CC[C@]4(C)C3[C@@H](O)C[C@@]21C (some centres not stated) [euspeclibcmpd566] -0.863
O=C(NCCCCN1CCOCC1)c1ccc(F)cc1 0.352
CC(=O)Nc1ccc(OC(C)=O)cc1 [euspeclibcmpd1187] -0.386
OC[C@@H](O)[C@@H](O[C@@H]1O[C@H](CO)[C@H](O)[C@H](O)[C@H]1O)[C@H](O)[C@@H](O)CO [euspeclibcmpd2389] -0.142
CC1=C(C(=O)O)N2C(=O)[C@@H](NC(=O)C(N)c3ccc(O)cc3)[C@H]2SC1 (some centres not stated) [euspeclibcmpd47] 0.774
CO[C@H]1/C=C/O[C@@]2(C)Oc3c(C)c(O)c4c(O)c(c5c(nc6cc(C)ccn65)c4c3C2=O)NC(=O)/C(C)=C\C=C\C(C)[C@H](O)[C@@H](C)C(O)[C@@H](C)[C@H](OC(C)=O)[C@@H]1C (some centres not stated) [euspeclibcmpd745] -0.528
CC1CCN(CCCC(=O)c2ccc(F)cc2)CC1 [euspeclibcmpd1905] 1.19
Cc1cc(C)cc(-c2nnc(SCc3csc(Nc4ccccc4)n3)o2)c1 0.289
COc1cc2c(cc1OC)C1C(=O)c3c(O)cc4c(c3OC1CO2)C=CC(C)(C)O4 (configuration not stated) [euspeclibcmpd1478] 1.56
CC(C)=C1CNC(C(=O)O)C1CC(=O)O (stereo not drawn) [euspeclibcmpd2009] 0.265
O=C(CCc1ccc(O)cc1)c1c(O)cc(O)cc1O[C@@H]1O[C@H](CO)[C@@H](O)[C@H](O)[C@H]1O [euspeclibcmpd1493] -0.343
CCCCCC(CC(=O)O)C(=O)O (configuration not stated) [euspeclibcmpd1642] -0.141
CC(=O)OC1CCC23CC1(C)CCC2C(C)(C)CC3OC(C)=O (configuration not stated) [euspeclibcmpd1983] 0.679
O=c1[nH]c(=O)n(C2C[C@@H](O)[C@@H](CO)O2)cc1F (some centres not stated) [euspeclibcmpd516] 1.56

Srxn1-GFP intensity median modified Z-score, active:
CC(=O)O[C@@H]1CC2C(C)(C)C(=O)CC[C@]2(C)C2CC[C@@]3(C)[C@H](c4ccoc4)OC(=O)C4OC43[C@@]21C (some centres not stated) [euspeclibcmpd1587] 32.1
S=c1ccss1 [euspeclibcmpd2055] 7.86
CC=C(C1=CC(=O)C(OC)=CC1=O)c1ccccc1 [euspeclibcmpd1693] 3.26
COc1ccccc1-c1cc(=O)c2c(OC)cccc2o1 [euspeclibcmpd2107] 2.2
Cc1ccc(NC(=O)c2ccc(CN3CCN(C)CC3)cc2)cc1N=c1nc(-c2cccnc2)cc[nH]1 [euspeclibcmpd1311] 4.53
CC(=O)O[C@]1(C)CC[C@@]23CC1C(C)(C)[C@@H]2CC[C@H]3C [euspeclibcmpd1510] 3.58
O=C(O)c1ccccc1Nc1cccc(C(F)(F)F)c1 [euspeclibcmpd370] 2.94
CC(=O)C12OC(C)(c3ccccc3)OC1CC1C3CC=C4CC(=O)CCC4(C)C3CCC12C (configuration not stated) [euspeclibcmpd1961] 5.88
CCN(CC)CCNC(=O)c1cc(Cl)c(N)cc1OC [euspeclibcmpd197] 86.5
O=C1/C(=C/c2cccs2)CCC/C1=C\c1cccs1 [euspeclibcmpd465] 36.6
CS(C)(=O)=O [euspeclibcmpd1496] 20.2
